HEK cytotox: cytotoxic compounds in HEK 293 cells. HEK 293 viability, ATP luminescence (CellTiter-Glo), 48-72 h. Potency, µM (series often up to 115 µM), inactives show at the highest dose activity change, negative = cytotoxicity, hits mostly inhibitors. hit rate 6.6% among 94,000. AID 1345083; note: nearly all actives have a fitted effect of over 60% in size
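CellTiter-Glo luminescence (cellular ATP) was read after 48 or 72 hr of compound exposure at 37 degree Celsius. Cells were HEK 293 plated at 250 cells/well.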
3T3 cytotox: kills NIH 3T3 cells. NIH 3T3 viability, CellTiter-Glo ATP luminescence, 48-72 h. Potency, µM (highest dose often 96.7 µM), for inactives: at the top dose activity change, negative = cytotoxicity, hits mostly inhibitors. hit rate 4.3% among 94,000. AID 1345082; note: nearly all actives have a fitted effect of over 55% in size
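Cells were seeded at 400 per well, treated with pin-transferred compound, and kept 48 or 72 hr at 37 °C before CellTiter-Glo addition and luminescence imaging of cellular ATP.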
hNpr1 antagonist: blocks ANP-stimulated signaling of human Npr1 receptor; HEK293 hNpr1 GloSensor cGMP, ANP-stimulated luminescence; hit rate 1.6% among 76,000; AID 1347048; Potency, µM (titrated, usually from 46.3 µM), without a hit: at the top dose activity change, negative = inhibition, most hits filed as inhibitors; calls by dose curve; note: nearly all actives have a fitted effect of over 60% in size
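Compound pre-incubated 30 min at room temperature on GloSensor-loaded HEK293 cells stably carrying hNpr1 and the pGS-40F cGMP biosensor. Stimulation uses hNppA at 0.1 nM final; luminescence is taken at baseline and 20 min post-agonist.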
Luciferase inh: Photinus pyralis luciferase inhibition | purified P. pyralis luciferase, luminescence, biochemical | hit rate 2.5% among 76,000 | Potency, µM (highest dose often 115 µM), hits mostly inhibitors; note: nearly all actives have a fitted effect of over 65% in size
Target sequence (P08659 whole entry, looked up): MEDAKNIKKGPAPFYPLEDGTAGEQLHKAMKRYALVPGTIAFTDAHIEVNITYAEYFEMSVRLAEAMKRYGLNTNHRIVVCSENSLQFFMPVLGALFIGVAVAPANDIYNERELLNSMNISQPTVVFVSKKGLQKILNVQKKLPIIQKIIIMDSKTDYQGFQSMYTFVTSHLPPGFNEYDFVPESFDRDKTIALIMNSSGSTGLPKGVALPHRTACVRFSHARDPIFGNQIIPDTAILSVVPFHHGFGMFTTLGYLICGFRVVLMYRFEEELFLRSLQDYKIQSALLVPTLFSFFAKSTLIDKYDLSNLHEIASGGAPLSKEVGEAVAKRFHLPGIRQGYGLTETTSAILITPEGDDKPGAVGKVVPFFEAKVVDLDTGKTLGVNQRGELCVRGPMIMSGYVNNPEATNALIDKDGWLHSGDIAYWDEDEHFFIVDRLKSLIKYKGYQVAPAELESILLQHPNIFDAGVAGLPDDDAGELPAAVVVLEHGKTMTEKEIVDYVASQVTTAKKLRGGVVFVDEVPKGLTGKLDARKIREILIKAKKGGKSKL
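FLuc 10nM, D-luciferin 10uM, ATP 10uM, Mg acetate 10mM, Tris acetate pH 7.5, Tween/BSA; cpd qHTS; enzyme added last; CCD luminescence.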
GPT2 inh: GPT2 alanine aminotransferase inhibition; Q8TD30; hit rate 0.25% among 100,000; Potency, µM (top dose mostly 57.7 µM), for the others: top-dose activity change, negative = inhibition, hits mostly inhibitors; Recombinant GPT2, coupled pyruvate oxidase/HRP Amplex Red fluorescence; note: nearly all actives have a fitted effect of over 60% in size
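Recombinant GPT2 (10ng/uL) with 250uM a-KG and 2mM L-alanine, 30 min at room temperature, in HEPES pH 7.5 buffer. Pyruvate detected by pyruvate oxidase/HRP/Amplex Red fluorescence after 30 min in the dark; AOA (50uM) as positive control.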
The depositor's hits bear a star; i = inactive; ? = inconclusive; · = not tested or not shown; ! = not confirmed by another sample; [ ] = remark or other dose. Most compounds without a hit are left out; they make up all but 10% or so of the library. Unless noted, calls come from the whole dose curve; as a rule, active = well fitted curve in the direction sought with a large enough effect; inconclusive = small, poorly fitted or top-dose-only effect, or another doubt; inactive = no such curve, though single readings can be large; an effect the other way counts as inactive or inconclusive. % is set by controls: 0 for no effect and ±100 for the full control effect; potency is the fitted concentration of half-maximal effect.

SMILES	HEK cytotox	3T3 cytotox	hNpr1 antagonist	Luciferase inh	GPT2 inh
Cc1cc(Cl)ccc1-n1nc(C)c([C@@H]2C=C[C@@H](NC(=O)c3ccc(N(C)C)cc3)C2)c1C	?	?	?	17.8µM*	-7.4%
c1csc(CN2Cc3[nH]cnc3C[C@H]2c2nc(-c3ccncc3)no2)c1	?	?	-27.8%[70.6 µM]	i	i
COc1ccc(C(=O)N[C@H](Cc2ccccn2)C2CC(O)C2)cc1F (some centres not stated)	i	i	5.3%	i	-5.7%
O=C(Cc1ccc(F)cc1)N1CCc2nc(-c3ccc(Cl)cc3)nc(-c3ccccc3)c2C1	35.5µM*	?	8.4%	i	i
CC[C@@](C)(Nc1ccnc(-c2c[nH]c3ncccc23)n1)C(=O)NCC(F)(F)F	·	·	·	·	i
Cn1cccc1CN1CCC2(C1)C(=O)Nc1ccccc12 (configuration not stated)	?	100µM*	5.6%[70.6 µM]	i	i
O[C@@H]1C[C@@H](c2nc(-c3ccc4c(c3)OCO4)no2)N(Cc2ccccn2)C1	?	-16.8%[174 µM]	-0.8%[70.6 µM]	44.7µM*	-17.6%[88.5 µM]
Cc1cccc(N2CCN(c3ncncc3-c3nc(-c4ccccc4)no3)CC2)c1	?	?	-19.3%	i	-13.3%
COc1ccc(C(=O)NC2CCN(c3cc(-c4ccccc4)[nH]n3)CC2)c(OC)c1	79.4µM*	?	-4.8%	i	i
CCOc1ccccc1NC(=O)Cn1c(=O)n(CC)c(=O)c2c1cc(C)n2C	-0.5%	i	0.2%	i	-13.5%
Cc1cc(F)ccc1-c1[nH]nc2ncc(-c3ccsc3)nc12	?	20µM*	-0.7%[70.6 µM]	i	2.2%[88.5 µM]
COc1cccc(CN2C[C@@H](CO)[C@H](c3ccncc3)C2)c1OC	89.1µM*	-19.4%	3.2%	i	i
COc1ccc(C(=O)N2CCC[C@H]2c2nc(-c3ccc(C)cc3)no2)cn1	3.8%	?	-13.0%	i	-7.9%
Cc1ccc(C)c(-c2cc3c(=O)n(CCNC(=O)c4cccc(F)c4)ccn3n2)c1	?	?	-9.3%	i	-3.8%
CN1CCC2(C1)CN(CC1CCOCC1)c1ccc(C(=O)NCCOc3ccccc3)cc12 (configuration not stated)	?	31.6µM*	-0.9%	i	i
CSCCCN1CCC2(CCN(Cc3cccc(O)c3)CC2)C(CO)C1 (configuration not stated)	?	?	0.7%	i	-1.5%
CCOc1ccccc1C(=O)NC1CCN(C(=O)c2cc3c(=O)[nH]c(C)cn3n2)CC1	?	?	0.0%	i	-18.0%
COc1ccc(-c2ccc3c(c2)C(=O)N2CC[C@H](NC(=O)C4CCCC4)[C@H]2C(=O)N3)cc1	-25.4%[172 µM]	?	-3.0%[70.6 µM]	22.4µM*	-3.6%[88.5 µM]
COc1ccccc1C(=O)Nc1ccc2c(c1)CN(Cc1ccccc1F)C(=O)C(C)O2 (configuration not stated)	?	?	-18.7%	i	i
Cc1cc(-c2ccnc(-c3nnc(C)n3-c3ccccc3)c2)ccn1	44.7µM*	25.1µM*	-0.4%[70.6 µM]	i	4.9%[88.5 µM]
COc1ccc(OC)c(S(=O)(=O)N2CCC(c3nc(-c4cccn4C)no3)CC2)c1	39.8µM*	?	·	·	-8.9%
COc1ccc(CNC(=O)c2cc3n(n2)CC(c2ccc(Cl)cc2)OC3)cc1OC (configuration not stated)	?	?	?	i	-7.1%
O=C(NCCc1ccccc1)C1CCN(c2nccc(Nc3ccccc3F)n2)CC1	?	?	·	·	i
CC1=C[C@@H](CNC(=O)c2ccco2)[C@H](C(C)C)C[C@H]1CC(=O)N(C)Cc1ccccc1	?	100µM*	0.5%[70.6 µM]	i	i
COc1ccc(Cl)cc1-c1ccc2c(c1)C(=O)N1CC[C@H](NC(=O)c3cccs3)C[C@H]1C(=O)N2	31.6µM*	?	-24.9%	i	-12.0%
SMILES	HEK cytotox	3T3 cytotox	hNpr1 antagonist	Luciferase inh	GPT2 inh
Cc1cc(C)n(CCC(=O)N2CCC(CCOc3ccc(F)cc3)C2)n1 (configuration not stated)	79.4µM*	-21.9%	?	i	0.6%
Cc1ccccc1CC(=O)N1CCC(Cc2nc(-c3cnccn3)no2)CC1	5.8%	-5.4%	-0.3%	i	-3.0%
COc1cc(C)c(-c2nc(CN3CCOC(CCN)C3)c(C)o2)cc1C (configuration not stated)	44.7µM*	?	1.4%	i	-7.3%
COC[C@H]1NC(=O)CC[C@H]1C(=O)NCc1ccccc1	-16.7%	-14.8%	-8.5%	i	i
Cc1ccc([S+](=O)([O-])N2CCC(C(=O)N3CCCC(c4nc5ncccc5[nH]4)C3)CC2)cc1 (configuration not stated)	28.2µM*	?	·	·	i
Cc1ccc(CN2C[C@H]3CN(Cc4cccc(OC(F)(F)F)c4)CCN3C2=O)cc1	63.1µM*	44.7µM*	-18.1%[70.6 µM]	i	-15.4%[88.5 µM]
COc1ccc(-c2cc(-c3cccc(CO)c3)cn3cncc23)cn1	?	39.8µM*	-1.8%[70.6 µM]	i	-6.5%[88.5 µM]
COCCN1C(=O)[C@H]2CN(Cc3cccc(OC)c3)C[C@H]2C1=O	-4.3%	-0.4%	3.7%	i	i
COc1cccc(CN2CCCC(N3CCN(c4cccc(C(F)(F)F)c4)CC3)C2)c1O (configuration not stated)	31.6µM*	?	-13.7%	i	-16.7%
O=C(NCc1cccc(C(F)(F)F)c1)c1cc(-c2ccc(F)cc2)c2nncn2n1	?	?	·	·	-1.6%
Cc1ccc2c(n1)OC(Cn1cccc1)CN(CCC1=CCCCC1)C2=O (configuration not stated)	89.1µM*	?	·	·	·
CC(C)C[C@@H](NC(=O)[C@@H]1C[C@@H](NS(=O)(=O)c2cccs2)CCN1C(=O)c1cccn1C)C(N)=O	-4.4%	i	3.7%	i	2.9%
COc1ccccc1-c1cn2c(n1)CO[C@@H](CNCc1cccnc1)C2	?	-28.8%[138 µM]	0.7%[70.6 µM]	i	?
Cc1cc(C(=O)N(CCC(=O)NCCC(C)C)CCC(C)C)c(C)o1	31.6µM*	?	-15.9%	i	-2.9%
COc1ccc(Nc2cnc3ccc(-c4ccc(OC)c(OC)c4)nn23)cc1OC	89.1µM*	20µM*	-4.1%[70.6 µM]	?	i
Cc1cc(C)cc(-c2ccc(CN3CCCC3C(=O)NCC(F)(F)F)cc2)c1 (configuration not stated)	?	?	·	·	i
CC(=O)OCC(=O)[C@@]1(O)[C@H](C)C[C@H]2[C@@H]3C=C(C)C4=Cc5c(cnn5-c5ccccc5)C[C@]4(C)[C@@H]3[C@@H](O)C[C@@]21C	·	·	·	·	0.1%
Cc1[nH]cnc1CN1CCc2nc(C(=O)Nc3cccc(C(F)(F)F)c3)oc2CC1	?	?	-3.6%[70.6 µM]	i	i
CN(CC[C@H]1CN(C(=O)c2ccc(C(F)(F)F)cc2)CC[C@H]1CC(=O)O)c1ccccc1	-0.3%	35.5µM*	3.3%	i	-1.6%
C#CCNC(=O)C1CCCN1Cc1ccc(-c2cc(C)cc(C)c2)cc1 (configuration not stated)	44.7µM*	?	·	·	-3.5%

Screens: PubChem, National Center for Advancing Translational Sciences (NCATS)
